# From PubChem BioAssay (NCATS)
# Inconclusive results are not listed. Where a call stands in place of a potency, no number is given. Active and inactive are the calls of the source. Calls come from the whole dose curve; as a rule, active = well fitted cell-killing curve with a large enough effect; inconclusive = small, poorly fitted or top-dose-only effect, or effect the other way; inactive = no such curve, though single readings can be large or run the other way.
# Test: Quantitative highthroughput screen to assess conditional lethalithy of SEM cells grown in RPMI1640 with unreated serum (RPMI+s) (AID 1963883); note: nearly all actives have a fitted effect of over 35% in size
# Conditions: SEM B-ALL cells, CellTiter-Glo viability, 48 h; series mostly up to 45.8 µM
# Text: Assay Provider: Jason Cantor Ph.D.
# Department of Biochemistry
# University of Wisconsin-Madison, Madison, WI, USA
# Chemical screening studies have identified drug sensitivities across hundreds of cancer cell lines but most putative therapeutics fail to translate. Discovery and development of drug candidates in models that more accurately reflect nutrient levels in human blood is a major challenge. Here we performed high-throughput screens in conventional versus Human Plasma-Like Medium (HPLM) to identify compounds that were "missed" when screening using the artificial culture condition. Sets of conditional anticancer compounds spanned phases of clinical development and included non-oncology drugs were assessed. […] We also traced conditional phenotypes for several chemotherapeutics to availability of HPLM-specific metabolites and confirmed others for compounds whose reported targets are encoded by nonessential genes. Our findings establish generalizable strategies for exploiting conditional lethality in HPLM to reveal therapeutic candidates and mechanisms of action in cancer cells.
# Described herein are the results of each viability screens against three cell lines: NOMO1 (an acute myeloid leukemia cell line); P12-Ichikawa (a T-cell acute lymphoblastic leukemia); and SEM (a B-cell ALL). Each assay was screened using 3 different cell culture media: homemade human plasma-Like medium with 10% dialyzed fetal bovine serum (HPLM+ds); RPMI1640 with 10% untreated FBS and 5mM glucose (RPMI+s); and RPMI1640 with 10% dialyzed fetal bovine serum and 5 mM glucose (RPMI+ds).
# PROTOCOL TABLE (as described by Inglese J, Shamu CE and Guy RK. 2007)
# SEQUENCE No. (e.g., 1, 2, 3, etc.); […] (e.g., Cells, Incubation, Reagent, etc.); VALUE and DESCRIPTION.
# 1; Cells; 5 uL; white, solid bottom 1536-well Greiner assay plate.
# 2; Compounds; 23 nL; Kalypsis pin tool (Wako USA) equipped with a 1536-well pin head to transfer to the assay plates.
# 3; Incubation; 48 hours; 37C incubation.
# 4; Reagent; 3 uL; CellTiter Glo (Promega).
# 5; Incubation; 5 min, room temperature
# 6; Detection; Luminescence, Viewlux PerkinElmer.
# NOTES (numbers refer to Sequence numbers above)
# 1. Briefly, 5 ul of cell reagent was dispensed using a Multidrop Combi Dispenser. The NOMO1 and SEM cells were plated at 500 cells/well and the P12-Ichikawa line at 1000 cells/well.
# 2. After seeding the cells, 23 nL of MIPE 4.1 library compounds (in DMSO) were added to each plate using a Kalypsys 1536 Pintool dispenser. Bortezomib at final concentration of […] and DMSO were added to each plate as positive and negative controls respectively. For each screen, MIPE 4.1 compounds were added over an eleven-point concentration range […] in 3-fold dilutions.
# 3. Each plate was covered with a stainless steel gasketed lid to prevent evaporation and incubated for 48 hour at 37C, 95% relative humidity, and 5% CO2.
# 4-5. Three microliter CellTilter-GloTM luminescent substrate mix (Promega) reagent was added to the assay plate and incubated at room temperature for 5 min.
# 6. The luminescence signal was measured using a ViewLux (PerkinElmer) multiplate reader with a 2 second exposure time per plate. Data for each compound were normalized as percent viability such that measurements for DMSO and the empty well controls in each plate were defined as 100% and 0%, respectively.
# Potency is the fitted concentration of half-maximal effect.
row,SMILES,Potency
1,CON(C)C(=O)N1N=C(c2cc(F)ccc2F)S[C@@]1(CCCN)c1ccccc1,0.0117 µM (active)
2,COc1ccc(-c2ccc3c(N4CCOCC4)nc(N4C[C@@H](C)O[C@@H](C)C4)nc3n2)cc1CO,1.87 µM (active)
3,Cn1cnc(-c2cc3nccc(Oc4ccc(NC(=S)NC(=O)Cc5ccccc5)cc4F)c3s2)c1,1.18 µM (active)
4,Cn1cc(-c2cnn3c(N)c(Br)c([C@H]4CCCNC4)nc23)cn1,2.35 µM (active)
5,COc1cc2nc(N3CCN(C(=O)C4CCCO4)CC3)nc(N)c2cc1OC (stereo not given),inactive
6,CCN1C[C@H](C)n2c(c(O)c3c(=O)n(Cc4ccc(F)c(Cl)c4)nc(C(=O)NC)c32)C1=O,inactive
7,O=C(C=CC#Cc1cccc(NS(=O)(=O)c2ccccc2)c1)NO,2.96 µM (active)
8,COc1cnc(NS(=O)(=O)c2ccc(N)cc2)nc1,inactive
9,O=C(NC1CC1)c1cccc(-c2ccc3c(NC(=O)C4CC4)n[nH]c3c2)c1,14.8 µM (active)
10,CCc1ccc(CCOc2ccc(CC3SC(=O)NC3=O)cc2)nc1 (stereo not given),inactive
11,COc1cc2nc(N(C)CCCNC(=O)C3CCCO3)nc(N)c2cc1OC (stereo not given),inactive
12,c1coc(CNc2ncnc3nc[nH]c23)c1,inactive
13,OCCN1C[C@H](O)[C@@H](O)[C@H](O)[C@@H]1CO,inactive
14,COc1ccccc1OCC(O)COC(N)=O (stereo not given),inactive
15,NC(=O)c1ccc(N(C(N)=O)c2c(F)cccc2F)nc1-c1ccc(F)cc1F,inactive
16,CCC(=O)NCC[C@@H]1CCc2ccc3c(c21)CCO3,5.26 µM (active)
17,Cc1cc(Nc2nc(N[C@@H](C)c3ncc(F)cn3)ncc2Cl)n[nH]1,1.05 µM (active)
18,CC(C)(C)c1[nH]cnc1C=c1[nH]c(=O)c(=Cc2ccccc2)[nH]c1=O,0.0061 µM (active)
19,N#Cc1ccnc(Nc2cc(C3CCN(C4COC4)CC3)cc(N3CCC(F)(F)C3)n2)c1,13.2 µM (active)
20,O=c1[nH]c(=O)n(C2CCCO2)cc1F (stereo not given),inactive

row,SMILES,Potency
1,CN(C)Cc1c(C(=O)NCCOc2ccc(C(=O)NO)cc2)oc2ccccc12,1.32 µM (active)
2,CC1=C(C(=O)O)N2C(=O)[C@@H](NC(=O)C(N)c3ccccc3)[C@H]2SC1 (stereo not given in full),inactive
3,CCOC(=O)c1ccc(C#Cc2ccc3c(c2)C(C)(C)CCS3)nc1,inactive
4,CCCS(=O)(=O)Nc1ccc(F)c(C(=O)c2c[nH]c3ncc(Cl)cc23)c1F,11.8 µM (active)
5,O=C1c2ccccc2-[n+]2ccc3c([nH]c4ccccc43)c21,3.32 µM (active)
6,N[C@@H](Cc1cc(I)c(Oc2cc(I)c(O)c(I)c2)c(I)c1)C(=O)O,inactive
7,CCNC(=O)CCCC=CC[C@@H]1[C@H](C=CC(O)CCc2ccccc2)[C@@H](O)C[C@@H]1O (stereo not given in full),inactive
8,C=CC[C@@H]1C=C(C)C[C@H](C)C[C@H](OC)[C@H]2O[C@@](O)(C(=O)C(=O)N3CCCC[C@H]3C(=O)O[C@H](C(C)=C[C@@H]3CC[C@H](O)[C@H](OC)C3)[C@@H](C)[C@@H](O)CC1=O)[C@@H](C)C[C@@H]2OC,1.48 µM (active)
9,CC(C)C[C@H](NC(=O)CNC(=O)c1cc(Cl)ccc1Cl)B1OC(=O)CC(CC(=O)O)(C(=O)O)O1 (stereo not given in full),0.0935 µM (active)
10,C[C@]12CCC3=C4CCC(=O)C=C4CC[C@@H]3[C@H]1CC[C@@]2(O)CC#N,inactive
11,CC(=O)SCC(Cc1ccccc1)C(=O)NCC(=O)OCc1ccccc1 (stereo not given),inactive
12,FC(F)(F)c1ccc(Nc2nc3ccc(Oc4ccnc(-c5ncc(C(F)(F)F)[nH]5)c4)cc3[nH]2)cc1,18.7 µM (active)
13,NC1=N[C@@]2(c3cc(NC(=O)c4ccc(F)cn4)ccc3F)COC[C@@H]2CS1,11.8 µM (active)
14,CC(=O)OCC(=O)[C@@]1(O)CC[C@H]2[C@@H]3CCC4=CC(=O)CC[C@]4(C)[C@@H]3C(=O)C[C@@]21C,inactive
15,O=C(O)[C@H](CC(=O)N1C[C@@H]2CCCC[C@H]2C1)Cc1ccccc1,inactive
16,NC(=O)c1cccc2[nH]c(-c3ccc([C@H]4CCCN4)cc3F)nc12,3.72 µM (active)
17,CCN[C@H]1C[C@H](C)S(=O)(=O)c2sc(S(N)(=O)=O)cc21,inactive
18,CC1(CN2CCC(n3c(=O)[nH]c4ccccc43)CC2)OCc2ccccc2-n2cccc21 (stereo not given),inactive
19,Cc1cc(O)c2c(c1)C(=O)c1cc(O)cc(O)c1C2=O,inactive
20,O=C(O)C1(Cc2cccc(Nc3nccs3)n2)CCC(Oc2cccc(Cl)c2F)CC1 (stereo not given),3.32 µM (active)
